Common to all, as to experiment: PBM binding z-score (relative to random genomic background probes); higher = stronger binding; sequences stand for … in GC…GCGATTGACAGCGTAGAATGAAGG
Test [1] relates to FXR:RXRa (NR concentration 270 nM, RXRa partner concentration 90 nM). Summed up:
(§1)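 On custom Agilent 4×180K arrays, double-stranded probes with 34-nt variable regions carried direct-repeat seeds, single-nucleotide variants, half-site ablations or random human genomic background. Ligand-free nuclear receptor dimers were applied for 1 h, and binding was read with antibodies against each partner (one per run). Binding z-scores come from regression-normalized fluorescence, with the random background probes as reference.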

Test [2] has as its system LXRa:RXRa (NR concentration 270 nM, RXRa partner concentration 90 nM). Summed up: as §1
Test [3] has as its system LXRa homodimer (NR concentration 270 nM). Summed up:
as §1

The subject of test [4] is LXRb:RXRa (NR concentration 270 nM, RXRa partner concentration 90 nM). Summed up:
as §1

Test [5] deals with LXRb homodimer (NR concentration 270 nM). Summed up: as §1
The subject of test [6] is PPARa:RXRa (NR concentration 270 nM, RXRa partner concentration 90 nM). Summed up:
as §1

The test system of test [7] is PPARg:RXRa (NR concentration 180 nM, RXRa partner concentration 90 nM). Summed up: as §1
Test [8] has as its system PPARg:RXRa 270nM:90nM, anti-RXR (NR concentration 270 nM, RXRa partner concentration 90 nM). Summed up: as §1
In test [9] the test system is PPARg:RXRa 30nM:10nM, anti-RXR (NR concentration 30 nM, RXRa partner concentration 10 nM). Summed up: as §1
For test [10], the system named is PPARg:RXRa 90nM:30nM, anti-RXR (NR concentration 90 nM, RXRa partner concentration 30 nM). Summed up: as §1
Test [11] deals with PPARg:RXRa DBDmut IVT, anti-RXR (DBD mutation: RXRa K156A/R161A, NR concentration 270 nM, RXRa partner concentration 90 nM). Summed up:
as §1

Test [12] deals with PPARg:RXRa IVT, anti-PPARg (NR concentration 270 nM, RXRa partner concentration 90 nM). Summed up:
as §1

In test [13] the test system is PPARg DBDmut:RXRa IVT, anti-PPARg (DBD mutation: PPARg1 K132A/R137A, NR concentration 270 nM, RXRa partner concentration 90 nM). Summed up: as §1
For test [14], the system named is PPARg DBDmut IVT, anti-PPARg (DBD mutation: PPARg1 K132A/R137A, NR concentration 270 nM). Summed up:
as §1

The subject of test [15] is PPARg homodimer (NR concentration 180 nM). Summed up:
as §1

The test system of test [16] is PXR:RXRa (NR concentration 270 nM, RXRa partner concentration 90 nM). Summed up: as §1
Test [17] concerns PXR homodimer (NR concentration 270 nM). Summed up:
as §1

Test [18] relates to RARa:RXR (NR concentration 270 nM, RXRa partner concentration 90 nM). Summed up:
as §1

Test [19] relates to RARa homodimer (NR concentration 270 nM). Summed up: as §1
Test [20] concerns RARb:RXRa (NR concentration 270 nM, RXRa partner concentration 90 nM). Summed up:
as §1

For AGAACGAGGGCAATGAGTTGGTAGCACGGGTGGC, the PBM binding z-score in test [1] was 0.301; in test [2], 0.0909; in test [3] it was -0.759; in test [4], -0.443; in test [5] it was -0.642; in test [6], 1.18. Also, the PBM binding z-score in test [7] is 0.956; in test [8], 0.772; in [9], -0.238; in [10] it was 0.196; in [11], 3.11; in test [12], 2.58. Also, the PBM binding z-score in test [13] is 0.246; in test [14], -0.0657; in test [15], -0.218; in [16], 0.943; in test [17], 1.44; in [18], 0.0918. For the same sequence, the results for the PBM binding z-score in test [19] and in test [20] were -0.865 and 1.96, respectively.
ATATGTAGGTTGCATCCGGGTCATTCAGGCTATG: the PBM binding z-score in [1] is 1.21; in test [2] it was 1.43; in [3], 0.122; in [4] it was 1.29; in test [5] it was -0.0904; in test [6] it was 2.76. Moreover, the PBM binding z-score came to 1.97 in test [7]; 1.68 in test [8]; 0.362 in test [9]; 1.36 in test [10]; 4.33 in [11]; 3.93 in test [12]. Also, the PBM binding z-score came to 1.47 in [13]; 0.927 in test [14]; 0.466 in test [15]; 2.76 in test [16]; 1.85 in test [17]; 2.73 in [18]. For the same sequence, the values for the PBM binding z-score in test [19] and in test [20] were 0.0936 and 1.4, respectively.
For CGTCTAAGTTCAACTAAGGTAACGTAAAGCACGC, the PBM binding z-score in [1] was 5.42; in [2], 4.54; in test [3], 1.66; in test [4], 2.8; in [5], 0.991; in test [6] it was 3.67. For the same sequence, the PBM binding z-score in test [7] was 1.24; in test [8] it was 2.06; in [9], 0.533; in test [10], 1.24; in [11], 0.256; in [12] it was 0.683. The PBM binding z-score was 0.378 in test [13]; 0.759 in [14]; 1.95 in test [15]; 5.04 in test [16]; 4.82 in test [17]; 3.08 in test [18]. Moreover, the PBM binding z-score in [19] is 1.48; in test [20], 4.
For TATATTAGTTGATTAGGGCAACCGAAACAGCGGA, the PBM binding z-score in [1] is 0.381; in test [2], 0.319; in test [3], 0.79; in test [4], 0.365; in test [5], 1.33; in test [6], 0.535. Besides, the PBM binding z-score in test [7] is 0.578; in [8] it was 0.666; in [9] it was 1.02; in test [10], 0.819; in test [11], 0.409; in test [12], 2.01. Further, the PBM binding z-score in test [13] was 2.25; in test [14] it was 1.83; in test [15], 1.16; in [16], 0.636; in test [17] it was 0.89; in [18], 0.181. In addition, the figures for the PBM binding z-score in test [19] and in test [20] were 2.13 and 1.16, respectively.
As for CATACAAGGTCAGCTAGGCCAGAGTAGGGACGGC, the PBM binding z-score turned out to be 5.48 in [1]; 4.64 in test [2]; 0.878 in test [3]; 2.65 in [4]; 0.921 in [5]; 4.45 in test [6]. In addition, the PBM binding z-score in [7] amounted to 3.65; in [8], 3.36; in [9], 0.947; in [10], 2.45; in test [11] it was 2.49; in test [12], 3.08. Besides, the PBM binding z-score in test [13] amounted to 1.69; in test [14], 1.12; in test [15] it was 2.33; in test [16], 2.51; in test [17], 0.612; in test [18], 3.43. For the same sequence, the PBM binding z-score in test [19] worked out at 1.39; in test [20], 4.89.
On to CCAACTGGGGCAGAAAGGTTACCATACCATCCGG, for which the PBM binding z-score is 0.267 in [1]; 0.782 in test [2]; 0.0649 in test [3]; 1.12 in [4]; -0.79 in test [5]; 2.53 in [6]. Further, the PBM binding z-score amounted to 2.29 in test [7]; 2.56 in test [8]; 0.915 in test [9]; 2.11 in test [10]; 3.25 in [11]; 3.34 in test [12]. Besides, the PBM binding z-score in test [13] is 0.0349; in test [14], -0.823; in test [15], 0.624; in test [16], 1.1; in test [17] it was 0.0955; in test [18] it was 1.98. Besides, the PBM binding z-score in [19] was -0.139; in test [20] it was 2.03.
For the sequence CGAACGAGGGCATGAGTTGATAGCTAATGCCGAT, the PBM binding z-score was 0.677 in test [1]; 0.398 in [2]; -0.532 in [3]; 0.00979 in test [4]; -0.952 in [5]; 1.51 in test [6]. The PBM binding z-score is 1.53 in test [7]; 1.5 in [8]; 0.214 in test [9]; 0.782 in [10]; 2.71 in [11]; 2.2 in test [12]. The PBM binding z-score in test [13] was 0.229; in test [14], -0.661; in test [15] it was 0.249; in test [16], 0.689; in test [17], 0.178; in [18], 0.401. The PBM binding z-score in [19] amounted to 0.0358; in test [20], 2.08.

The record behind these values is the supplement of paper PMC6555819.
